# PubChem BioAssay (NCI)
# The panel holds about 79,000 compounds, 15% with a hit somewhere; the sample as a whole holds those more often. Values without a mark were called inactive. Activity calls are given as the source filed them. Rule as the data show it: active = growth inhibition above about 70%; inactive = the rest.
# Key:
# [1] = NCI Yeast Anticancer Drug Screen. Data for the rad50 strain (AID 155);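 also: 0% = growth of vehicle-only cultures of the same strain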; conditions: S. cerevisiae rad50 strain growth inhibition, stronger effect = higher value
# Outline: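 Vehicle-treated cultures provide the reference for the growth inhibition reported for compound-exposed, repair-deficient yeast.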
# [2] = NCI Yeast Anticancer Drug Screen. Data for the mec2-1 strain (AID 157); conditions: S. cerevisiae mec2-1 strain, stronger effect = higher value
# Outline: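 Yeast mec2-1 mutant treated with compound. Readout: growth inhibition vs vehicle controls.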
# [3] = NCI Yeast Anticancer Drug Screen. Data for the sgs1 mgt1 strain (AID 161);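 also: 0% = growth of cultures given vehicle only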; conditions: S. cerevisiae sgs1 mgt1 strain, stronger effect = higher value
# Outline: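 Genetically altered yeast, compound exposure, growth inhibition relative to vehicle.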
# [4] = NCI Yeast Anticancer Drug Screen. Data for the cln2 rad14 strain (AID 165);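 also: 0% = growth equal to vehicle treated cultures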; conditions: S. cerevisiae cln2 rad14 strain, stronger effect = higher value
# Outline: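 cln2 rad14 yeast strain; compound exposure; growth inhibition read vs vehicle controls.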
# [5] = NCI Yeast Anticancer Drug Screen. Data for the bub3 strain (AID 167); conditions: S. cerevisiae bub3 mutant strain, stronger effect = higher value
# Outline: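 Mutant yeast screening strain plus compound; vehicle-treated cultures serve as the 0% inhibition reference.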
# [6] = NCI Yeast Anticancer Drug Screen. Data for the mlh1 rad18 strain (AID 175); conditions: S. cerevisiae mlh1 rad18 strain growth inhibition, stronger effect = higher value
# Outline: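 Yeast w/ defined DNA-repair lesions; compound exposure; growth vs vehicle controls → % inhibition.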
# [7] = at 5.0 µM (retest, dose inferred, filed as 0.5)
# [8] = at 50.0 µM (retest, dose inferred, filed as 5.0)
SMILES,"growth inhibition [1, 7] [%]","growth inhibition [1, 8]",growth inhibition ([1]; at 50.0 µM),"growth inhibition [2, 7] [%]","growth inhibition [2, 8]",growth inhibition ([2]; at 50.0 µM),"growth inhibition [3, 7] [%]","growth inhibition [3, 8]",growth inhibition ([3]; at 50.0 µM),"growth inhibition [4, 7] [%]","growth inhibition [4, 8]",growth inhibition ([4]; at 50.0 µM),"growth inhibition [5, 7] [%]","growth inhibition [5, 8]",growth inhibition ([5]; at 50.0 µM),"growth inhibition [6, 7] [%]","growth inhibition [6, 8]",growth inhibition ([6]; at 50.0 µM)
CN(C)Cc1cc(C(C)(C)C)cc(C2CCCCC2)c1O,2,58%,66.4%,-9,66%,38.5%,-1,95% (active),74.3% (active),-4,8%,61.7%,-6,40%,71.8% (active),1,94% (active),92.4% (active)
COC1OC(CN=[N+]=[N-])C(OC(=O)c2ccccc2)C(OC(C)=O)C1OC(C)=O (configuration not stated),-3,-3%,7.35%,-24,23%,9.8%,-192,-1%,18.1%,2,-2%,0%,61,73% (active),80% (active),13,13%,18.2%
CCCCC(CSC#N)SC#N (configuration not stated),14,98% (active),99% (active),14,98% (active),98.3% (active),12,97% (active),97.2% (active),3,95% (active),97.2% (active),16,97% (active),98% (active),24,98% (active),98.3% (active)
O=C(CCl)OCC(=O)c1ccc(-c2ccccc2)cc1,9,97% (active),10.2%,5,97% (active),-1.9%,10,99% (active),21.2%,28,95% (active),10.2%,11,98% (active),19.4%,16,98% (active),32.4%
CC(=O)N1CC(C)CC2OC3(CCC4C5CCC6CC(O)CCC6(C)C5C(=O)C4C3C)C(C)C21 (configuration not stated),10,98% (active),91.6% (active),1,98% (active),93.7% (active),19,97% (active),92.6% (active),26,98% (active),92.5% (active),14,98% (active),92.2% (active),-20,98% (active),91.8% (active)
CCOc1ccc2nc([NH-])sc2c1.CCOc1ccc2nc([NH-])sc2c1.CCOc1ccc2nc([NH-])sc2c1.CCOc1ccc2nc([NH-])sc2c1.[Cl][Rh][Cl],-5,46%,29.9%,0,32%,31.6%,4,63%,67.2%,-5,26%,30.1%,-10,34%,0.25%,6,81% (active),80% (active)
CN(C)CCCNc1cc(/C=C/c2ccc([N+](=O)[O-])cc2)nc2ccccc12,-6,70% (active),80.8% (active),-3,38%,68.5%,-2,60%,86.3% (active),-4,64%,39.1%,-6,45%,60.9%,-3,56%,91.1% (active)
Cc1cn(C2CC(Br)C(COC(c3ccccc3)(c3ccccc3)c3ccccc3)O2)c(=O)[nH]c1=O (configuration not stated),10,97% (active),97.6% (active),6,99% (active),98.3% (active),8,33%,98.2% (active),2,97% (active),96.8% (active),6,99% (active),96.2% (active),8,98% (active),97.9% (active)
O=C(Nc1ccc(C2=NCCN2)cc1)c1ccc(C(=O)Nc2ccc(C3=NCCN3)cc2)c(Cl)c1,42,97% (active),51.2%,25,98% (active),78.7% (active),57,99% (active),76% (active),43,96% (active),80% (active),54,98% (active),68.5%,35,95% (active),87.8% (active)
